# Source: publication PMC5540273 (PLoS ONE, 2017)
# Tests used:
# Settings in all cases: concentration: 1 μM, replicates: in singlicate; n = 1
# [1] = tested on: RPS6KA4(Kin.Dom.1-N-terminal)
# [2] = tested on: RPS6KA4(Kin.Dom.2-C-terminal)
# [3] = tested on: RPS6KA5(Kin.Dom.1-N-terminal)
# [4] = tested on: RPS6KA5(Kin.Dom.2-C-terminal)
# [5] = tested on: T1, RSK1(Kin.Dom.1-N-terminal)
# T1 construct: gene RPS6KA1
# [6] = tested on: T2, RSK1(Kin.Dom.2-C-terminal)
# T2 construct: gene RPS6KA1
# [7] = tested on: T3, RSK2(Kin.Dom.1-N-terminal)
# T3 construct: gene RPS6KA3
# [8] = tested on: T4, RSK2(Kin.Dom.2-C-terminal)
# T4 construct: gene RPS6KA3
# [9] = tested on: T5, RSK3(Kin.Dom.1-N-terminal)
# T5 construct: gene RPS6KA2
# [10] = tested on: T6, RSK3(Kin.Dom.2-C-terminal)
# T6 construct: gene RPS6KA2
# [11] = tested on: T7, RSK4(Kin.Dom.1-N-terminal)
# T7 construct: gene RPS6KA6
# [12] = tested on: T8, RSK4(Kin.Dom.2-C-terminal)
# T8 construct: gene RPS6KA6
# [13] = tested on: S6K1
# [14] = tested on: SBK1
# [15] = tested on: SGK2
# [16] = tested on: SGK3
# [17] = tested on: SGK
# [18] = tested on: SIK2
# [19] = tested on: SIK
# [20] = tested on: SLK
# 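Further: KINOMEscan kinase panel screen.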
Compound,%Inh [1],%Inh [2],%Inh [3],%Inh [4],%Inh [5],%Inh [6],%Inh [7],%Inh [8],%Inh [9],%Inh [10],%Inh [11],%Inh [12],%Inh [13],%Inh [14],%Inh [15],%Inh [16],%Inh [17],%Inh [18],%Inh [19],%Inh [20]
CN(c1ccc(NC(=O)Nc2cccc(Cl)c2)cc1)c1ccnc(N)n1.Cl [GW830707],21%,0%,4%,0%,0%,0%,0%,0%,0%,0%,0%,0%,0%,3%,0%,0%,0%,0%,0%,20%
COc1cccc(CC(=O)N2CCc3cc(-c4cn(C)c5ncnc(N)c45)ccc32)c1 [GSK2608899],28%,0%,1%,11%,21%,27%,16%,17%,22%,20%,0%,29%,13%,20%,2%,2%,0%,0%,17%,65%
CC(C)c1nc(-c2ccc(F)c(NS(=O)(=O)c3c(F)cccc3F)c2)c(-c2ccnc(Nc3ccc(N4CCOCC4)nc3)n2)s1 [GSK1804250],6%,0%,15%,3%,25%,9%,22%,27%,24%,6%,0%,16%,3%,25%,8%,20%,25%,88%,99.5%,91.4%
COc1cc(Nc2ccnc3cc(-c4ccncc4)ccc23)cc(OC)c1OC.Cl [GW494610],8%,0%,22%,0%,0%,0%,5%,20%,1%,0%,19%,0%,17%,100%,5%,2%,19%,74%,91.5%,49%
Cc1ccc(-c2ccc3occ(-c4ccc(S(C)=O)cc4)c3c2)nn1 (stereo not drawn),1%,0%,22%,0%,0%,0%,0%,9%,0%,0%,0%,0%,5%,0%,0%,0%,0%,7%,0%,12%
CCn1c(-c2nonc2N)nc2c(-c3ccccc3)ncc(OCCCN)c21.O=C(O)C(F)(F)F.O=C(O)C(F)(F)F [GSK260205],0%,0%,31%,8%,19%,50%,80%,0%,99.7%,1%,67%,90.3%,44%,9%,0%,71%,1%,36%,11%,99.1%
COc1ccc(NC(=O)c2ccoc2)cc1-c1ccc(C(=O)NCC2CC2)cc1 [GW810437],18%,0%,4%,8%,0%,21%,22%,0%,0%,27%,8%,0%,9%,48%,0%,19%,25%,0%,0%,0%
CN(c1ccc2c(c1)nc(NCc1ccccc1)n2C)c1ccnc(Nc2ccc(CS(C)(=O)=O)cc2)n1.Cl [GW811603],7%,0%,0%,0%,2%,0%,0%,24%,0%,23%,0%,0%,0%,0%,24%,0%,13%,10%,9%,38%
CN(C)CCOc1ccc(-c2cc(-c3ccc(Cl)c(O)c3)c(-c3ccncc3)[nH]2)cc1.Cl.Cl [SB-684387],0%,23%,0%,33%,10%,23%,3%,8%,4%,0%,0%,25%,6%,12%,10%,20%,24%,27%,4%,98%
Cc1ccc(NC(=O)c2cccc(N3CCCCC3)c2)cc1-c1ccc(C(=O)NCC2CC2)cc1 [GSK1917008],28%,0%,33%,8%,18%,1%,15%,21%,12%,5%,0%,37%,8%,10%,11%,7%,0%,93.3%,8%,10%
Cc1ccc(O)cc1Nc1ccnc2ccc(C(C)(C)C)cc12 [GW856805],4%,9%,2%,8%,30%,0%,39%,32%,16%,0%,31%,1%,13%,53%,13%,1%,25%,0%,42%,12%
CCNC(=O)/C=C/c1n[nH]c2cc(Sc3ccccc3C(=O)NC)ccc12,8%,21%,4%,0%,24%,15%,8%,0%,8%,34%,17%,24%,18%,0%,0%,46%,0%,55%,44%,23%
CC(C)(C)c1ccc(C(=O)Nc2cn3cc(-n4ccnc4)ccc3n2)cc1,0%,22%,10%,31%,0%,0%,25%,0%,0%,0%,29%,0%,8%,0%,11%,60%,2%,10%,9%,6%
CC(C)NCC(Cc1ccccc1)NC(=O)c1cc(Br)c(-c2ccnc3[nH]ccc23)s1.Cl.Cl (stereo not drawn) [GSK1383281],76%,0%,48%,22%,50%,0%,25%,0%,16%,6%,5%,20%,56%,45%,0%,66%,59%,0%,4%,0%
O=C(Nc1n[nH]c2cc(-c3cccs3)ccc12)C1CC1 [SB-731284],0%,11%,0%,0%,8%,0%,41%,0%,0%,0%,39%,13%,61%,13%,0%,37%,18%,0%,0%,0%
O=C(Nc1n[nH]c2nc(-c3ccccc3O)ccc12)C1CC1 [SB-711880],0%,7%,0%,0%,4%,0%,54%,0%,11%,31%,51%,28%,26%,0%,31%,8%,30%,58%,0%,49%
CN(C)CCNS(=O)(=O)c1ccc(-c2ccnc3[nH]ccc23)cc1 [GSK977620],30%,73%,44%,68%,30%,31%,60%,9%,32%,21%,25%,22%,32%,47%,0%,32%,4%,11%,14%,71%

Compound,%Inh [1],%Inh [2],%Inh [3],%Inh [4],%Inh [5],%Inh [6],%Inh [7],%Inh [8],%Inh [9],%Inh [10],%Inh [11],%Inh [12],%Inh [13],%Inh [14],%Inh [15],%Inh [16],%Inh [17],%Inh [18],%Inh [19],%Inh [20]
CNc1nccc(-c2ccc3c(N)n[nH]c3c2)n1 [GSK2206003],3%,91.8%,19%,63%,22%,22%,38%,0%,14%,5%,59%,24%,0%,36%,6%,38%,36%,9%,0%,69%
COc1cccc(-c2nc(-c3ccccc3)[nH]c2-c2ccncc2)c1 [SB-610250],2%,0%,7%,41%,19%,7%,12%,26%,11%,0%,0%,63%,19%,9%,40%,0%,31%,0%,1%,6%
Cc1ccccc1CC(=O)N1CCc2cc(-c3cn(C)c4ncnc(N)c34)ccc21 [GSK2603346],11%,0%,20%,0%,0%,4%,0%,6%,24%,0%,28%,10%,19%,23%,2%,0%,0%,0%,0%,48%
CN(c1ccc(NC(=O)N2CCN(CCCN3CCOCC3)CC2)cc1)c1ccnc(Nc2ccc(CS(C)(=O)=O)cc2)n1.Cl [GW830899],31%,0%,0%,0%,2%,1%,0%,1%,0%,0%,0%,0%,0%,0%,0%,0%,0%,9%,8%,47%
O=C(O)C(F)(F)F.O=c1[nH]ccc2nc(N[C@@H]3CCNC3)nc(Nc3ccc4c(c3)S(=O)(=O)CC4)c12 [GSK2181306],91.8%,100%,62%,95.4%,97.8%,78%,97.6%,31%,91.3%,87%,97.8%,59%,92.7%,90.1%,91.7%,98.6%,97.2%,73%,18%,99.7%
COc1ccc(C)c(Nc2ccnc(Nc3ccc(-c4cnc[nH]4)cc3)n2)c1.Cl [GW784041],26%,5%,8%,10%,0%,1%,0%,3%,1%,6%,0%,0%,0%,0%,0%,12%,0%,71%,28%,70%
NCCC(NC(=O)c1cc(Br)c(-c2ccnc3[nH]ccc23)s1)c1ccccc1.O=C(O)C(F)(F)F.O=C(O)C(F)(F)F (stereo not drawn) [GSK1307810],44%,39%,46%,46%,37%,31%,44%,0%,13%,0%,53%,4%,48%,66%,67%,64%,78%,0%,0%,16%
COc1cccc2c(-c3ccncc3)c(-c3ccc(F)cc3)nn12 [GW468513],4%,0%,23%,0%,0%,48%,0%,20%,3%,0%,23%,86%,3%,0%,0%,9%,0%,0%,0%,23%
COc1cccc(NC(=O)NCCNc2ccnc(Nc3ccc(F)cc3)n2)c1 [GSK1379879],0%,0%,0%,34%,18%,0%,3%,0%,3%,0%,0%,0%,0%,40%,12%,2%,3%,4%,0%,7%
Cl.Cl.NCC(NC(=O)c1cc(-c2cccnc2)c(-c2ccnc3[nH]ccc23)s1)c1ccccc1 (stereo not drawn) [GSK1323434],58%,0%,18%,57%,61%,53%,29%,40%,0%,0%,0%,31%,27%,42%,51%,70%,27%,0%,12%,32%
O=C(Nc1n[nH]c2nc(-c3cccc(O)c3)ccc12)C1CC1 [SB-711805],0%,51%,0%,0%,0%,0%,30%,0%,0%,0%,52%,14%,0%,4%,14%,13%,28%,0%,0%,48%
O=C(Nc1c(F)cccc1F)c1cc(C(=O)c2ccccc2F)c[nH]1 [GSK1326180],8%,0%,4%,0%,5%,0%,1%,24%,0%,10%,1%,0%,0%,52%,18%,5%,11%,0%,0%,0%
COC(=O)Nc1nc2ccc(Oc3ccc(CC(=O)Nc4cc(C(F)(F)F)ccc4F)cc3)cc2[nH]1 [GW680903],0%,0%,1%,0%,65%,4%,0%,5%,4%,0%,0%,9%,9%,10%,4%,0%,0%,0%,0%,2%
O=C(O)C(F)(F)F.O=c1[nH]ccc2nc(N[C@@H]3CCNC3)nc(Nc3cc(Cl)cc(Cl)c3)c12 [GSK2188764],94.6%,99.9%,65%,86%,96.7%,64%,98.3%,30%,94.8%,55%,96.3%,32%,94.3%,91.5%,96.4%,99.5%,99.9%,54%,1%,98.9%
Cn1cc(-c2ccc3c(c2)CCN3C(=O)Cc2cc(F)cc(F)c2F)c2c(N)ncnc21 [GSK2634140],19%,0%,20%,0%,21%,0%,12%,0%,12%,0%,0%,0%,17%,16%,4%,0%,0%,0%,8%,60%
Cc1nn2c(=O)cc(N3CCO[C@H](C)C3)nc2n1Cc1cccc(Cl)c1Cl [GSK2373693],18%,39%,19%,24%,0%,4%,10%,5%,26%,4%,0%,0%,4%,89%,1%,0%,0%,0%,0%,4%
